Assay results as given in PubChem BioAssay (NCI).
The panel holds about 79,000 compounds, 15% with a hit somewhere; the sample as a whole holds those more often. Activity calls are given as the source filed them. No stated cut-off is given here; in the data, active means growth inhibition above about 70%; inactive means the rest.

Key:
[1] = NCI Yeast Anticancer Drug Screen. Data for the wt1 strain (AID 149);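 further: 0% = growth of vehicle-treated wt1 cultures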; conditions: S. cerevisiae wt1 strain (SPY 50644) growth inhibition, active compounds read high
Summary of the method: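 Growth inhibition read against vehicle controls after compound exposure of the wt1 yeast strain.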

[2] = NCI Yeast Anticancer Drug Screen. Data for the rad50EPP+ strain (AID 151);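 further: 0% = growth of vehicle-treated control cultures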; conditions: S. cerevisiae rad50 mutant strain, active compounds read high
Summary of the method: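 Exposing the rad50EPP+ strain to each compound, growth was compared with vehicle-only cultures to give inhibition.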

[3] = NCI Yeast Anticancer Drug Screen. Data for the mgt1 strain (AID 153); conditions: S. cerevisiae mgt1 mutant growth inhibition, active compounds read high
Summary of the method: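 Genetically defined yeast (mgt1) treated with compound; inhibition of growth expressed against vehicle-treated controls.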

[4] = NCI Yeast Anticancer Drug Screen. Data for the mec2-1 strain (AID 157); conditions: S. cerevisiae mec2-1 strain, active compounds read high
Summary of the method: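 Readout is yeast growth inhibition, normalised to vehicle-treated controls, in the mec2-1 strain exposed to compound.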

[5] = NCI Yeast Anticancer Drug Screen. Data for the rad14 strain (AID 159);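 further: 0% = growth of vehicle-treated control cultures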; conditions: S. cerevisiae rad14 strain growth inhibition, active compounds read high
Summary of the method: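 Growth inhibition vs vehicle controls; genetically altered yeast strain (DNA damage repair defect) treated with test compounds.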

[6] = NCI Yeast Anticancer Drug Screen. Data for the sgs1 mgt1 strain (AID 161);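 further: 0% = growth of cultures given vehicle only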; conditions: S. cerevisiae sgs1 mgt1 strain, active compounds read high
Summary of the method: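 This yeast growth screen uses a strain with defined DNA-repair lesions; compound-treated growth is compared with vehicle-treated growth.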

[7] = NCI Yeast Anticancer Drug Screen. Data for the CLN2oe strain (AID 163);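 further: 0% = growth of vehicle-only control cultures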; conditions: S. cerevisiae CLN2oe strain, active compounds read high
Summary of the method: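 Values reflect how much compound exposure reduced yeast growth, referenced to vehicle-exposed cells. Assay organism is a strain with a defined genetic change affecting cell-cycle control.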

[8] = NCI Yeast Anticancer Drug Screen. Data for the cln2 rad14 strain (AID 165);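 further: 0% = growth equal to vehicle treated cultures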; conditions: S. cerevisiae cln2 rad14 strain, active compounds read high
Summary of the method: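 Relative to vehicle controls, growth inhibition of compound-treated cln2 rad14 yeast was recorded.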

[9] = NCI Yeast Anticancer Drug Screen. Data for the bub3 strain (AID 167); conditions: S. cerevisiae bub3 mutant strain, active compounds read high
Summary of the method: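 Readout: yeast growth inhibition, expressed relative to vehicle-only wells. The test organism is a mutant strain from a panel with lesions in DNA repair or checkpoint genes.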

[10] = NCI Yeast Anticancer Drug Screen. Data for the wt2 strain (AID 169);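 further: 0% = growth of vehicle-treated yeast cultures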; conditions: S. cerevisiae wt2 strain growth inhibition, active compounds read high
Summary of the method: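 Values express reduction in yeast growth under compound treatment, referenced to vehicle-treated cells.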

[11] = NCI Yeast Anticancer Drug Screen. Data for the mlh1 strain (AID 171);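 further: 0% = growth of vehicle-treated control cultures of the same strain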; conditions: S. cerevisiae mlh1 strain growth inhibition, active compounds read high
Summary of the method: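 Steps: expose the defined-mutant yeast strain to compound; expose a parallel culture to vehicle; measure growth; express compound effect as inhibition relative to the vehicle culture.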

[12] = NCI Yeast Anticancer Drug Screen. Data for the sgs1 strain (AID 173);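 further: 0% = growth of vehicle-only control cultures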; conditions: S. cerevisiae sgs1 mutant, active compounds read high
Summary of the method: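 Treat defined-mutant yeast with compound; measure growth; calculate inhibition relative to vehicle-treated cells.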

[13] = NCI Yeast Anticancer Drug Screen. Data for the mlh1 rad18 strain (AID 175); conditions: S. cerevisiae mlh1 rad18 strain growth inhibition, active compounds read high
Summary of the method: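 Test agents were incubated with a yeast strain of defined genotype (DNA damage repair defect). Inhibition of growth was derived by comparison with vehicle-exposed cultures.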

[14] = NCI Yeast Anticancer Drug Screen. Data for the rad18 strain (AID 177); conditions: S. cerevisiae rad18 mutant growth inhibition, active compounds read high
Summary of the method: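 A genetically defined yeast mutant impaired in DNA damage repair was treated with test compounds, then its growth was measured against cultures receiving vehicle alone.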

[15] = NCI Yeast Anticancer Drug Screen. Data for the rad50 strain (AID 155);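 further: 0% = growth of vehicle-only cultures of the same strain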; conditions: S. cerevisiae rad50 strain growth inhibition, active compounds read high
Summary of the method: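 Readout: growth inhibition relative to vehicle-treated cultures. Compound exposure was carried out in a genetically defined yeast strain deficient in DNA damage repair.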

[16] = at 5.0 µM (retest, dose inferred, filed as 0.5)
[17] = at 50.0 µM (retest, dose inferred, filed as 5.0)

Measured: growth inhibition

CCCCCCCCCCCC1=NCCO1
inactive: [1]; at 1.2 µM 1% | [1]; at 3.7 µM -1% | [1]; at 11.0 µM 2% | [1]; at 33.0 µM 15% | [2]; at 1.2 µM 4% | [2]; at 3.7 µM 5% | [2]; at 11.0 µM 16% | [2]; at 33.0 µM 27% | [2]; at 100.0 µM 53% | [3]; at 1.2 µM -5% | [3]; at 3.7 µM 3% | [3]; at 11.0 µM 0% | [3]; at 33.0 µM 27% | [4]; at 1.2 µM -6% | [4]; at 3.7 µM -4% | [4]; [16] -12% | [4]; at 11.0 µM -13% | [4]; at 33.0 µM 18% | [4]; [17] -21% | [4]; at 50.0 µM 46.3% | [5]; at 1.2 µM 3% | [5]; at 3.7 µM 9% | [5]; at 11.0 µM 15% | [5]; at 33.0 µM 50% | [6]; [16] -12% | [6]; [17] 47% | [7]; at 1.2 µM -3% | [7]; at 3.7 µM -1% | [7]; at 11.0 µM 4% | [7]; at 33.0 µM 19% | [8]; [16] -18% | [8]; [17] 36% | [8]; at 50.0 µM 21% | [9]; at 1.2 µM -19% | [9]; at 3.7 µM -27% | [9]; [16] -34% | [9]; at 11.0 µM -1% | [9]; at 33.0 µM 8% | [9]; [17] 31% | [9]; at 50.0 µM 24.5% | [10]; at 1.2 µM -1% | [10]; at 3.7 µM 0% | [10]; at 11.0 µM 2% | [10]; at 33.0 µM 61% | [11]; at 1.2 µM -5% | [11]; at 3.7 µM -3% | [11]; at 11.0 µM -10% | [11]; at 33.0 µM 16% | [12]; at 1.2 µM 1% | [12]; at 3.7 µM -1% | [12]; at 11.0 µM 6% | [12]; at 33.0 µM 63% | [13]; [16] -16% | [13]; at 50.0 µM 41% | [14]; at 1.2 µM 4% | [14]; at 3.7 µM 8% | [14]; at 11.0 µM 5% | [14]; at 33.0 µM 10%
active: [1]; at 100.0 µM 98% | [3]; at 100.0 µM 99% | [4]; at 100.0 µM 99% | [5]; at 100.0 µM 99% | [6]; at 50.0 µM 87.6% | [7]; at 100.0 µM 99% | [9]; at 100.0 µM 98% | [10]; at 100.0 µM 99% | [11]; at 100.0 µM 99% | [12]; at 100.0 µM 99% | [13]; [17] 71% | [14]; at 100.0 µM 98%

Cc1cc(=O)oc2c(C)c3occc(=O)c3cc12
inactive: [1]; at 1.2 µM 4% | [1]; at 3.7 µM -2% | [1]; at 11.0 µM 0% | [1]; at 33.0 µM 5% | [1]; at 100.0 µM 23% | [2]; at 1.2 µM -1% | [2]; at 3.7 µM -1% | [2]; at 11.0 µM 4% | [2]; at 33.0 µM 29% | [2]; at 100.0 µM 67% | [3]; at 1.2 µM -5% | [3]; at 3.7 µM 3% | [3]; at 11.0 µM -11% | [3]; at 33.0 µM -10% | [3]; at 100.0 µM 44% | [15]; at 1.2 µM -1% | [15]; at 3.7 µM 2% | [15]; [16] 24% | [15]; at 11.0 µM 18% | [15]; at 33.0 µM 59% | [15]; [17] 67% | [4]; at 1.2 µM -2% | [4]; at 3.7 µM 0% | [4]; [16] -6% | [4]; at 11.0 µM 4% | [4]; at 33.0 µM 14% | [4]; [17] 21% | [4]; at 50.0 µM 67.2% | [4]; at 100.0 µM 40% | [5]; at 1.2 µM 2% | [5]; at 3.7 µM 2% | [5]; at 11.0 µM 1% | [5]; at 33.0 µM 9% | [5]; at 100.0 µM 28% | [6]; [16] -10% | [6]; [17] 8% | [7]; at 1.2 µM -2% | [7]; at 3.7 µM -1% | [7]; at 11.0 µM 9% | [7]; at 33.0 µM 6% | [7]; at 100.0 µM 29% | [8]; [16] -17% | [8]; [17] 15% | [8]; at 50.0 µM 43.8% | [9]; at 1.2 µM -1% | [9]; at 3.7 µM -1% | [9]; [16] 12% | [9]; at 11.0 µM 3% | [9]; at 33.0 µM 5% | [9]; [17] 19% | [9]; at 100.0 µM 15% | [10]; at 1.2 µM -1% | [10]; at 3.7 µM -2% | [10]; at 11.0 µM 1% | [10]; at 33.0 µM 10% | [10]; at 100.0 µM 32% | [11]; at 1.2 µM -1% | [11]; at 3.7 µM 4% | [11]; at 11.0 µM 2% | [11]; at 33.0 µM 11% | [11]; at 100.0 µM 48% | [12]; at 1.2 µM 0% | [12]; at 3.7 µM -2% | [12]; at 11.0 µM 0% | [12]; at 33.0 µM 6% | [12]; at 100.0 µM 34% | [13]; [16] 11% | [13]; [17] 21% | [13]; at 50.0 µM 63.1% | [14]; at 1.2 µM -1% | [14]; at 3.7 µM -4% | [14]; at 11.0 µM -2% | [14]; at 33.0 µM 7% | [14]; at 100.0 µM 40%
active: [15]; at 50.0 µM 94.3% | [15]; at 100.0 µM 84% | [6]; at 50.0 µM 74.4% | [9]; at 50.0 µM 78%
